Test results published in the supplement of paper PMC10849652.
Targets with a hit are over-represented here; the source holds about 7,900 in all. About 0.6% of all pairs of compound and target were hits.

Columns and labels:
Experiment in all cases: log2 fold change, soluble protein after heating vs DMSO (PISA); higher = thermal stabilisation; K562 cells, 10 uM, 30 min; active = over 0.2 and 3.5 SD of the protein, either way, in both replicates (recomputed)
[1] = compound: CC1=C(C=C(C=C1)NC(=O)C2=CC(=CC=C2)C(C)(C)C#N)NC3=CC4=C(C=C3)N=CN(C4=O)C
Method in brief: (§1)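 Aliquots of K562 cells (2×10^6 cells/mL) treated with 10 μM compound for 30 min were heated for 3 min over 48°C-58°C. After pooling and extraction in PBS with 0.5% NP-40 at 4°C, soluble protein from a 21,000xg, 90 min spin was quantified by TMTpro 16plex LC-MS/MS with channel sums equalised. Thermal stability is expressed against control samples, from duplicates, as a log2 fold change.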

[2] = compound: CC1=C(C=C(C=C1)NC(=O)C2=CC(=CC=C2)N(C)C)NC(=O)C3=CC=C(C=C3)O
Method in brief: as §1

[3] = compound: CC1=CC=C(C=C1)SC2=C3C=C(SC3=CN=C2)C(=O)N
Method in brief: as §1

[4] = compound: CC1=NC(=CC=C1)C2=C(N=C(N2)C(C)(C)C)C3=CC4=NC=CN=C4C=C3
Method in brief: as §1

[5] = compound: CCCCN(Cc1ccc(C(=O)NO)cc1)C(=O)Nc1ccccc1 [Nexturastat A]
Method in brief: as §1

[6] = compound: CCCS(=O)(=O)Nc1ccc(F)c(C(=O)c2c[nH]c3ncc(-c4ccc(Cl)cc4)cc23)c1F [vemurafenib]
Method in brief: as §1

[7] = compound: CCCS(=O)(=O)Nc1ccc(F)c(C(=O)c2c[nH]c3ncc(Cl)cc23)c1F
Method in brief: as §1

[8] = compound: CCCc1cc(C)[nH]c(=O)c1CNC(=O)c1cc(-c2ccnc(N3CCN(C)CC3)c2)cc2c1cnn2C(C)C
Method in brief: as §1

[9] = compound: CCN(CC)Cc1ccc2cc(COC(=O)Nc3ccc(C(=O)NO)cc3)ccc2c1 [givinostat]
Method in brief: as §1

[10] = compound: CCN(CCCOc1ccc2c(Nc3cc(CC(=O)Nc4cccc(F)c4)[nH]n3)ncnc2c1)CCOP(=O)(O)O [barasertib]
Method in brief: as §1

Measured: log2 fold change

ICMT (UniProt O60725)
inactive: [1] -0.048 | [2] -0.085 | [3] -0.079 | [4] 0.072 | [5] -0.204 | [6] 0 | [7] -0.103 | [8] 0.064 | [9] -0.037 | [10] 0.022

GEMIN2 (UniProt O14893)
inactive: [1] -0.073 | [2] 0.033 | [3] 0 | [4] -0.002 | [5] 0.243 | [6] -0.028 | [7] -0.023 | [8] 0.029 | [10] 0.078

GEMIN6 (UniProt Q8WXD5)
Chain of UniProt Q8WXD5 (Q8WXD5 whole entry, looked up): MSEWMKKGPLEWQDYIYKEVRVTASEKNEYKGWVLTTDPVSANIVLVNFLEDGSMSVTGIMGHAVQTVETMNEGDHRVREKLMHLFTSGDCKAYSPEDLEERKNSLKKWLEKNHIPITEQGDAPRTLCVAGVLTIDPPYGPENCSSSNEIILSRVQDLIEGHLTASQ
inactive: [1] -0.049 | [2] -0.05 | [3] 0.014 | [4] 0.015 | [5] 0.134 | [6] 0.073 | [7] -0.001 | [8] 0.008 | [9] -0.088 | [10] -0.053

GTF3C5 isoform 3 (UniProt Q9Y5Q8)
Chain of UniProt Q9Y5Q8 (Q9Y5Q8 whole entry, looked up): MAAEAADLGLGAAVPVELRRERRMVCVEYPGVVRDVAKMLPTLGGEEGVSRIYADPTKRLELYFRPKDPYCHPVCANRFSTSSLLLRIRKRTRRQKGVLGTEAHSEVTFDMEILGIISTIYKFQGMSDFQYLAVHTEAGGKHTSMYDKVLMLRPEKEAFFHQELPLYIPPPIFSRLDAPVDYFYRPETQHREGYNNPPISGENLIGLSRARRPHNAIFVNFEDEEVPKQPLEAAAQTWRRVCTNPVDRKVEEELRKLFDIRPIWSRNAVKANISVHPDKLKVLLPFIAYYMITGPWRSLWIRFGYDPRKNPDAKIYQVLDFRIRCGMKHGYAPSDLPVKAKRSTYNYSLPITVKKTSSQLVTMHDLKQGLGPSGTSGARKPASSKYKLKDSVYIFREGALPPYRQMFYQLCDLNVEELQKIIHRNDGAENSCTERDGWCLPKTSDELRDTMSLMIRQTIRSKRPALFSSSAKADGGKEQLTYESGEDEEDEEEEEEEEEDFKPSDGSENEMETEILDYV
inactive: [1] 0.058 | [2] -0.022 | [3] 0.088 | [4] 0.007 | [5] 0.136 | [6] 0.101 | [7] 0.056 | [8] 0.061 | [9] 0.045 | [10] 0.08

GCLM (UniProt P48507)
inactive: [1] 0.044 | [2] -0.04 | [3] 0.019 | [4] 0.057 | [5] -0.006 | [6] 0.1 | [7] 0.099 | [8] 0.002 | [9] 0.074 | [10] 0.066

GUSB (UniProt P08236)
inactive: [1] -0.013 | [2] -0.014 | [3] -0.027 | [4] -0.073 | [5] 0.277 | [6] 0.06 | [7] 0.03 | [8] -0.038 | [10] -0.048
active: [9] -0.501

GCC2 (UniProt Q8IWJ2)
Chain of UniProt Q8IWJ2 (Q8IWJ2 whole entry, looked up): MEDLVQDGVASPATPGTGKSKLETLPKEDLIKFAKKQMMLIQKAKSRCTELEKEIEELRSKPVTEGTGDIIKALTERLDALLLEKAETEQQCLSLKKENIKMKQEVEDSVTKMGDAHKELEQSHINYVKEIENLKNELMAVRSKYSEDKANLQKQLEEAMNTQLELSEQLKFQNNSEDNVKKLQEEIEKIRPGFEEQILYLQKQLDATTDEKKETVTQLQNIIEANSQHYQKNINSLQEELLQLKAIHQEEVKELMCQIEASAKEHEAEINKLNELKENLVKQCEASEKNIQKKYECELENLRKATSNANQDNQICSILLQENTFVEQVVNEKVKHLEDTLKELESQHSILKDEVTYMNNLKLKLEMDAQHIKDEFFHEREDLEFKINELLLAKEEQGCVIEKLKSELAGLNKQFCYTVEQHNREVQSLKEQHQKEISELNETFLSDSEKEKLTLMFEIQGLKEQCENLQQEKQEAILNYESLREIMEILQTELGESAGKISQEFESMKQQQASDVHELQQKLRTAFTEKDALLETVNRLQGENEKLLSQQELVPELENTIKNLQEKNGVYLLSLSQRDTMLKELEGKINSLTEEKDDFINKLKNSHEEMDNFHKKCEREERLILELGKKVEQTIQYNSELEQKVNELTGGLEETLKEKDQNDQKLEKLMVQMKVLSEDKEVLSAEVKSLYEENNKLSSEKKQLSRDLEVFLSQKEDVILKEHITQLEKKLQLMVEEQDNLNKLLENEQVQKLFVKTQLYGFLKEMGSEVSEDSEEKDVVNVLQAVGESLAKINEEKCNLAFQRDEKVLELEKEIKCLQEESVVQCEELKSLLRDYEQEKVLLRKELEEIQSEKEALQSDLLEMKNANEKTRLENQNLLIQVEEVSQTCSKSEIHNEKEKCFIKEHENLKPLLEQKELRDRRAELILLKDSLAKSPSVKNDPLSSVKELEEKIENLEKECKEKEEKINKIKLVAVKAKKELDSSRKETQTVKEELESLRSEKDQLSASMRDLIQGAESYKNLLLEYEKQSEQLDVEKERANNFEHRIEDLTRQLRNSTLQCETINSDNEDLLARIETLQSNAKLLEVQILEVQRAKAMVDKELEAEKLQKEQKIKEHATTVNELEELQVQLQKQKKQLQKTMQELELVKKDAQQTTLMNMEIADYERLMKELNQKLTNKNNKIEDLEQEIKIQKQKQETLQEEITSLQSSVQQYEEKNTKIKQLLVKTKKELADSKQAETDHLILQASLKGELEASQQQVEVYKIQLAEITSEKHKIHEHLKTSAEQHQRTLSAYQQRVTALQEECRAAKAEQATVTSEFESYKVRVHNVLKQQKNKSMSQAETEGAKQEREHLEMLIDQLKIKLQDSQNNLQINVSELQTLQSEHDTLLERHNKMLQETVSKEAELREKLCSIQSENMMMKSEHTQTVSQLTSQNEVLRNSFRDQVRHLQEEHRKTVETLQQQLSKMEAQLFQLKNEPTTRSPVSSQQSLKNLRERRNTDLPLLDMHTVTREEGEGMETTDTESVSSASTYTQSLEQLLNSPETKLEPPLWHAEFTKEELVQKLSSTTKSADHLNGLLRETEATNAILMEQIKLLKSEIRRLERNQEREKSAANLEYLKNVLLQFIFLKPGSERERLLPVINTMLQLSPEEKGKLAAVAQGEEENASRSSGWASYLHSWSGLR
inactive: [1] -0.004 | [2] -0.012 | [3] -0.016 | [4] -0.031 | [6] 0.025 | [7] 0.01 | [8] 0.073 | [9] 0.05 | [10] -0.037
active: [5] 0.322

GALC (UniProt P54803)
inactive: [1] 0.002 | [2] -0.032 | [3] 0 | [4] -0.013 | [5] 0.012 | [6] -0.03 | [7] -0.03 | [8] -0.049 | [9] 0.036 | [10] 0.002

GOLGB1 isoform 2 (UniProt Q14789)
inactive: [1] 0.033 | [2] -0.057 | [3] -0.09 | [4] -0.033 | [5] 0.177 | [6] -0.085 | [7] -0.07 | [8] -0.047 | [9] 0 | [10] -0.07

GTF2E2 (UniProt P29084)
Chain of UniProt P29084 (P29084 whole entry, looked up): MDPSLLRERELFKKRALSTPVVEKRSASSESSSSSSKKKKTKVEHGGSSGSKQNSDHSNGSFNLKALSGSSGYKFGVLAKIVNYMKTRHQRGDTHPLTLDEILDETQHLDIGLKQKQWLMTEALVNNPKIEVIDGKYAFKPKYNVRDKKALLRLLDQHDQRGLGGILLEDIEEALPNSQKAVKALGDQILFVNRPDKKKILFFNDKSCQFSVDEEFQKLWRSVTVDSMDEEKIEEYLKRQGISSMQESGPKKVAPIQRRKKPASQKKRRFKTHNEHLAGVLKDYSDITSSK
inactive: [1] 0.045 | [2] -0.068 | [3] -0.01 | [4] 0.02 | [5] 0.082 | [6] 0.057 | [7] -0.039 | [8] 0.055 | [9] 0.059 | [10] 0.035

GLCCI1 (UniProt Q86VQ1)
inactive: [1] 0.037 | [2] 0.104 | [3] -0.029 | [4] 0.028 | [5] 0 | [6] -0.007 | [7] -0.035 | [8] 0.033 | [9] 0.045 | [10] -0.075

HDAC2 (UniProt Q92769)
Chain of UniProt Q92769 (Q92769 whole entry, looked up): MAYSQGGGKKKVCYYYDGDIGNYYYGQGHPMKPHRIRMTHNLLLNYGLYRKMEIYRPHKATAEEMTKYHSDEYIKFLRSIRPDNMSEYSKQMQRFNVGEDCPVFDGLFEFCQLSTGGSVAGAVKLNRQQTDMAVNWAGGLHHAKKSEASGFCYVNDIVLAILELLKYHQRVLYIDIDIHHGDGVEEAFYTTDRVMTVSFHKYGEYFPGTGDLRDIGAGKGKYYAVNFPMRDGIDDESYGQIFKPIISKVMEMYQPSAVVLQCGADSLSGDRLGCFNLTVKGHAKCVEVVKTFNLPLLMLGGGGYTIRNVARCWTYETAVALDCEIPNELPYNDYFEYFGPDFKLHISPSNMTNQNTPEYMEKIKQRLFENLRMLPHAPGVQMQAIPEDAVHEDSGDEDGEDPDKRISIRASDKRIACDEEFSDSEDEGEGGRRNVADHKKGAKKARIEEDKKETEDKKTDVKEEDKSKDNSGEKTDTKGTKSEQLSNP
active: [5] 0.856
inactive: [1] -0.051 | [2] -0.001 | [3] 0.015 | [4] -0.006 | [6] -0.005 | [7] 0.019 | [8] -0.018 | [10] -0.039

GDE1 (UniProt Q9NZC3)
Chain of UniProt Q9NZC3 (Q9NZC3 whole entry, looked up): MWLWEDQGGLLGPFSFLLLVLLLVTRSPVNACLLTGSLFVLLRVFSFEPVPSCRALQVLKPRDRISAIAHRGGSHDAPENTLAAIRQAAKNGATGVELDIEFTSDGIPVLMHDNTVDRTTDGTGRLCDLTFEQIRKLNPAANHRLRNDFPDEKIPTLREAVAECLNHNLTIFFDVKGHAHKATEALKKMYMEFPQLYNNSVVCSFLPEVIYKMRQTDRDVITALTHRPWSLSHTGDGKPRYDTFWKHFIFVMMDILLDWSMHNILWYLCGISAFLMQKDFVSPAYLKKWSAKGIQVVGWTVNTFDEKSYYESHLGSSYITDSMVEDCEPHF
inactive: [1] 0.022 | [2] -0.004 | [3] 0.012 | [4] -0.059 | [5] 0.02 | [6] -0.033 | [7] -0.009 | [8] 0.064 | [9] -0.052 | [10] -0.049

HIC2 (UniProt Q96JB3)
inactive: [1] 0.039 | [2] 0.028 | [3] -0.005 | [4] -0.093 | [5] 0.131 | [6] 0.009 | [7] 0.123 | [8] -0.005 | [9] -0.035 | [10] -0.033

IFT74 (UniProt Q96LB3)
inactive: [1] -0.086 | [2] -0.044 | [3] -0.01 | [4] -0.084 | [6] -0.059 | [7] 0.005 | [8] -0.007 | [9] 0.26 | [10] -0.037
active: [5] 0.746

GLA (UniProt P06280)
Chain of UniProt P06280 (P06280 whole entry, looked up): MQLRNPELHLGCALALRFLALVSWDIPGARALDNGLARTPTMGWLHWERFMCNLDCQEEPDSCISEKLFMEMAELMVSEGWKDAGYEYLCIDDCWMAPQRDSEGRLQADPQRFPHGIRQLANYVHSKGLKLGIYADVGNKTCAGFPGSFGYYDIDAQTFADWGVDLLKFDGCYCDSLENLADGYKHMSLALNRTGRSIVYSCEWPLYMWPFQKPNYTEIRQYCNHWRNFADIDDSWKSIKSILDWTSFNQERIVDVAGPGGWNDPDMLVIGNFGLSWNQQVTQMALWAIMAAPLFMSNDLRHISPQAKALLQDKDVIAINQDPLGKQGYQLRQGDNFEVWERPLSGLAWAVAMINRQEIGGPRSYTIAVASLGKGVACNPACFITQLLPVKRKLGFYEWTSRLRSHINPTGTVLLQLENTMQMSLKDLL
inactive: [1] -0.016 | [2] 0.027 | [3] -0.001 | [4] 0.011 | [5] 0.005 | [6] -0.009 | [7] -0.038 | [8] -0.039 | [9] 0.04 | [10] 0.005

IFITM3 (UniProt Q01628)
Chain of UniProt Q01628 (Q01628 whole entry, looked up): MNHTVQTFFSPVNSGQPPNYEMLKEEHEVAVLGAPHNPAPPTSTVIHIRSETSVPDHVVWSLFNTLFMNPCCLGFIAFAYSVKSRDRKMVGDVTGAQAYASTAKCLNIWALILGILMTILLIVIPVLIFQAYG
active: [5] -0.425
inactive: [1] -0.058 | [2] 0.074 | [3] 0.148 | [4] -0.059 | [6] 0.177 | [7] 0.2 | [8] 0.218 | [9] -0.036 | [10] 0.051

HTATIP2 isoform 3 (UniProt Q9BUP3)
Chain of UniProt Q9BUP3 (Q9BUP3 whole entry, looked up): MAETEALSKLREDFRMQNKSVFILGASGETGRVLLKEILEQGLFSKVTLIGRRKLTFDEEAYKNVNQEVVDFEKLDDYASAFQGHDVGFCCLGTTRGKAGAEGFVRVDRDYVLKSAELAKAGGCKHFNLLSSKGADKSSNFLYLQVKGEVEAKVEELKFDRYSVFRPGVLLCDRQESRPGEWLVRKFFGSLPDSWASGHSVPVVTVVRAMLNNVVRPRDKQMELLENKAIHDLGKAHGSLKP
inactive: [1] 0.065 | [2] -0.093 | [3] 0.011 | [4] -0.007 | [5] -0.14 | [6] 0.057 | [7] 0.039 | [8] 0.059 | [9] 0.012 | [10] 0.041

FBXO6 (UniProt Q9NRD1)
inactive: [1] 0.006 | [2] 0.006 | [3] 0.048 | [4] 0.026 | [5] -0.04 | [6] 0.044 | [7] 0.014 | [8] -0.01 | [9] -0.093 | [10] -0.008

H3-3A (UniProt P84243)
inactive: [1] -0.205 | [3] 0.078 | [6] 0.149 | [7] 0.102 | [8] 0.118 | [9] 0.267 | [10] 0.101

FMR1 (UniProt Q06787)
inactive: [1] -0.023 | [2] 0.036 | [3] -0.066 | [4] -0.163 | [7] -0.094 | [8] -0.068 | [9] -0.203

HSPA2 (UniProt P54652)
Chain of UniProt P54652 (P54652 whole entry, looked up): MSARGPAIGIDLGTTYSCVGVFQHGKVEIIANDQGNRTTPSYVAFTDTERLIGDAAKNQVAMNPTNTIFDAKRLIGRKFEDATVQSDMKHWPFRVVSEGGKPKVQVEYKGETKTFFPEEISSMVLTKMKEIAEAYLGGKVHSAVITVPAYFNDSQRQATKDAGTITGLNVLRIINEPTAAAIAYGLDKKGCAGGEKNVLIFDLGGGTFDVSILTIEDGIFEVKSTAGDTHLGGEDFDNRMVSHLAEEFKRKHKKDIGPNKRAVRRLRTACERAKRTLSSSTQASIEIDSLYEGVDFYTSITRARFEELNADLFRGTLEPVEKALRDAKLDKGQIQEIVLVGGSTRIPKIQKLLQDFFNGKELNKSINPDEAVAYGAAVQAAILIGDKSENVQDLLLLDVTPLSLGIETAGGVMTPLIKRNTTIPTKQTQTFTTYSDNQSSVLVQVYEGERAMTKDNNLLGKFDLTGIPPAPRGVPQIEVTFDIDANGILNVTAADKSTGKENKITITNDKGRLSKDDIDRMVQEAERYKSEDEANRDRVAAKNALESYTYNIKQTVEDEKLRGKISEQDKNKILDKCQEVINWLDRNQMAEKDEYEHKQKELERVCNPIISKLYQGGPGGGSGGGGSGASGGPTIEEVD
inactive: [1] -0.109 | [2] 0.046 | [4] -0.039 | [8] 0.057 | [9] 0.13 | [10] -0.004

GSE1 (UniProt Q14687)
inactive: [2] 0.071 | [6] -0.13 | [10] 0.232

IGF2 isoform 3 (UniProt P01344)
inactive: [4] 0.136 | [6] 0.073 | [9] -0.148
